The target of assay [1] is Rap guanine nucleotide exchange factor 3 (Homo sapiens) (UniProt O95398). Briefly: Confirmatory qHTS for antagonist of cAMP-regulated guanine nucleotide exchange factor 3 (EPAC1) (AID 1645880). Also: nearly all actives have a fitted effect of over 55% in size. Also: potency is read from the fitted curve at half-maximal effect.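 As to activity, negative = inhibition: plate controls were DMSO only for no effect and full effect of the ATA control for full effect.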 To be noted: EPAC1 Rap1B-BODIPY-GDP exchange, fluorescence; activity, negative = inhibition: at 115 µM (top of the series). Summed up:
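Nucleotide exchange uses 100 nM EPAC1, 250 nM RAP1B-BODIPY-GDP and 50 uM GDP, with compounds in a concentration-titration series. After 5 min at room temperature, fluorescence (480 nm ex/540 nm em) is read every 5 min for 30 min. Data are normalized to control ATA and DMSO.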
Background: qHTS replaces the single test concentration by a dilution series.

For assay [2] the target is unchanged. As to the kind of experiment: Confirmatory qHTS for agonist of cAMP-regulated guanine nucleotide exchange factor 3 (EPAC1) (AID 1645881).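 Also: EPAC1 catalysed release of BODIPY-GDP from Rap1B seen as fluorescence loss; 100% = effect of cAMP agonist control; nearly all actives have a fitted effect of over 75% in size.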
In assay [3] the target is Rap guanine nucleotide exchange factor 4 (Homo sapiens) (UniProt Q8WZA2). As to the kind of experiment: Confirmatory qHTS for agonist of cAMP-regulated guanine nucleotide exchange factor 4 (EPAC2) (AID 1645884).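 Also: nucleotide exchange releases bodipy-GDP from Rap1 and this lowers its fluorescence; % is scaled to controls: 0 for no effect and ±100 for the full control effect; nearly all actives have a fitted effect of over 65% in size.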
Assay [4] shares this target. Briefly: Confirmatory qHTS for antagonist of cAMP-regulated guanine nucleotide exchange factor 4 (EPAC2) (AID 1645885). Also: nearly all actives have a fitted effect of over 25% in size. Also: potency is read from the fitted curve at half-maximal effect. As to activity change, negative = inhibition: % is scaled to controls: 0 for no effect and ±100 for the full control effect.
The target of assay [5] is Rap guanine nucleotide exchange factor 3 (Homo sapiens) (UniProt O95398). As to the kind of experiment: Counterscreen qHTS for antagonist of cAMP-regulated guanine nucleotide exchange factor 3 (EPAC1) (AID 1645888).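 Also: fluorescence loss as bound BODIPY-GDP is released from Rap1B; % of control where 0% means no effect.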 Summed up:
(§1)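 Measured: fluorescence of BODIPY-GDP bound to Rap1B, which falls as exchange proceeds. Conditions include 50 uM competing GDP, 5 and 30 min reads, and a later cAMP challenge for antagonist detection.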
On the technique in general: Counterscreens check selectivity or assay interference.

For assay [6] the target is unchanged. Briefly: Counterscreen qHTS for agonist of cAMP-regulated guanine nucleotide exchange factor 3 (EPAC1) (AID 1645889). Also: nearly all actives have a fitted effect of over 40% in size. Also: potency is read from the fitted curve at half-maximal effect. As to activation: % of control where 0% means no effect. The gist of the method:
as §1

Inconclusive results are not listed. A number with no mark means an inactive call. The source made the active and inactive calls. Calls follow the shape of the dose curve; as a rule, active = well fitted curve in the direction sought with a large enough effect; inconclusive = small, poorly fitted or top-dose-only effect, or another doubt; inactive = no such curve, though single readings can be large; an effect the other way counts as inactive or inconclusive.

Rap guanine nucleotide exchange factor 3 (Homo sapiens), sequence (O95398 whole entry, looked up): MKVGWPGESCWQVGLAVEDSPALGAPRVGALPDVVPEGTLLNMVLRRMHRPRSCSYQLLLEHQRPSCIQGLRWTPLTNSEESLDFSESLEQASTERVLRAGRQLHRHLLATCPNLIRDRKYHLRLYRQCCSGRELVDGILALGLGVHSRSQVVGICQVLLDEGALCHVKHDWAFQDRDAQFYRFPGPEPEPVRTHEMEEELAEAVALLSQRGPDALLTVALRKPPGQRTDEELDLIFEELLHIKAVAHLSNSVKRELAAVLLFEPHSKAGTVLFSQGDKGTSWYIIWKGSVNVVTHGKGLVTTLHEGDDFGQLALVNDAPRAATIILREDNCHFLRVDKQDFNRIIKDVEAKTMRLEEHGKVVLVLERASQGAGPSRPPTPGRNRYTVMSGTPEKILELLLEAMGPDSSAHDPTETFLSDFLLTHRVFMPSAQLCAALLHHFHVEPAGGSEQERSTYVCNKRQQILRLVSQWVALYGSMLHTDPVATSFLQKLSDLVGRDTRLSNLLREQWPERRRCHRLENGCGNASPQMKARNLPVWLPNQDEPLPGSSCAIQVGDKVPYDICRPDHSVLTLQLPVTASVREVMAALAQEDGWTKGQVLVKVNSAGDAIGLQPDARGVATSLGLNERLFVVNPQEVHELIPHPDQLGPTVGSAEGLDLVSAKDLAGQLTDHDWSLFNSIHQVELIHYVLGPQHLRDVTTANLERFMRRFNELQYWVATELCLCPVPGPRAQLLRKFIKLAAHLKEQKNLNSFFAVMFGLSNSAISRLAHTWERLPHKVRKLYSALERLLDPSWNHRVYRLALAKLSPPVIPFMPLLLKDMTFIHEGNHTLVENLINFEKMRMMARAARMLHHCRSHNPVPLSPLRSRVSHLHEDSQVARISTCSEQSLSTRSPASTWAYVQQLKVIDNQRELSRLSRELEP
Rap guanine nucleotide exchange factor 4 (Homo sapiens), sequence (Q8WZA2 whole entry, looked up): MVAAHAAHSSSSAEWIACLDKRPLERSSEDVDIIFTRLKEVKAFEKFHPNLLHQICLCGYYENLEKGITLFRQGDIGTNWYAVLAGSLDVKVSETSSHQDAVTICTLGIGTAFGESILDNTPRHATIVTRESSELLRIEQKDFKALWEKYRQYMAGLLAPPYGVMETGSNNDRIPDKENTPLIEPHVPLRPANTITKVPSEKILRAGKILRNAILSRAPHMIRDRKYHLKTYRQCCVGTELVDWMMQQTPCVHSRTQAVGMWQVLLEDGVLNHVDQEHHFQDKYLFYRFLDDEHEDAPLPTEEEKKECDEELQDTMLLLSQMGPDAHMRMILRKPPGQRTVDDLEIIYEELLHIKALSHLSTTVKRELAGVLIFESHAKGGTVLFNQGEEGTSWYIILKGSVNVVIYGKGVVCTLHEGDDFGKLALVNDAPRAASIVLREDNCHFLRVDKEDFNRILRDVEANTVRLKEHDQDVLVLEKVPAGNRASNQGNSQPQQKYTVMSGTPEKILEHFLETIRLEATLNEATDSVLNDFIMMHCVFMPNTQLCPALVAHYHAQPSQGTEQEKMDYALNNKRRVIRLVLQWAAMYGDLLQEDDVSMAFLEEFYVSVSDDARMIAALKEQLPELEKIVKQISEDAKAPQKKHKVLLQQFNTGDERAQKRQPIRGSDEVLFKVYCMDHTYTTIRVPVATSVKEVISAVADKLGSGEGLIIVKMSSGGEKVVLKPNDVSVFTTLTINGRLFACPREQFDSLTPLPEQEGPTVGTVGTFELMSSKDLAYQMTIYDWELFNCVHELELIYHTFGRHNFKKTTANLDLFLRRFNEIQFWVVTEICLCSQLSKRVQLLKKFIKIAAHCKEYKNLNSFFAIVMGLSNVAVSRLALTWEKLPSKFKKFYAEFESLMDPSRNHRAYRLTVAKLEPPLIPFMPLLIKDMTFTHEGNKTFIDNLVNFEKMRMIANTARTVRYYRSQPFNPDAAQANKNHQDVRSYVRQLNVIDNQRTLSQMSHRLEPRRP

On to `O=C1COc2ccc(C(=O)COC(=O)c3ccc([N+](=O)[O-])cc3Cl)cc2N1`, for which the Potency entry in assay [1], in assay [2], in assay [3], in assay [4], in assay [5] and in assay [6] was “inactive” in each case.
As for `O=C1NC(=S)S/C1=C\c1coc2ccc(O)cc2c1=O`, in assay [1], the Potency was 39.8 µM (active). The Potency result in assay [2] and in assay [4] was “inactive” in each case. For the same compound, the activation in assay [3] was 11% [at 17.1 µM, percent relative to cAMP agonist control]; in assay [6], -0.252% [at 30.8 µM]. Further, the activity change, negative = inhibition in assay [5] is -13.4% [at 30.8 µM].
Turning to `CCOc1ccc(/C=C2\SC(=S)NC2=O)cc1OC`, the Potency in assay [1] was 15.1 µM (active). Also, the Potency entry in assay [2], in assay [3], in assay [4], in assay [5] and in assay [6] was “inactive” each time.
As to `Cc1ccc(C2CC(=O)Oc3cc(C)c(Br)c(C)c32)cc1` (stereo not given), the Potency result in assay [1], in assay [2], in assay [3], in assay [5] and in assay [6] was “inactive” in each case. In addition, the Potency in assay [4] is 2.13 µM (active).
For `CCCCNC(=O)c1cc(-c2ccc3c(c2)OCO3)on1`, the Potency entry in assay [1], in assay [2], in assay [3], in assay [4], in assay [5] and in assay [6] was “inactive” throughout.
As for `C/C(Cc1ccccc1)=N\NC(=O)c1cccnc1`, the Potency result in assay [1], in assay [2] and in assay [4] was “inactive” in each case. Further, the activation in assay [3] was 21.1% [at 17.1 µM, percent relative to cAMP agonist control]; in assay [6], 15.7% [at 30.8 µM]. Further, the activity change, negative = inhibition in assay [5] is -5.84% [at 30.8 µM].
Regarding `COc1ccc(C)cc1Cn1nnc2ccccc21`, the Potency result in assay [1], in assay [2], in assay [3], in assay [4], in assay [5] and in assay [6] was “inactive” each time.
Consider `O=C1C2CCCN2C(c2ccccc2F)N1c1cccc(Cl)c1` (stereo not given), for which the Potency result in assay [1], in assay [2] and in assay [4] was “inactive” each time. In addition, the activation in assay [3] is 0.711% [at 17.1 µM, percent relative to cAMP agonist control]; in assay [6], 9.98% [at 30.8 µM]. Also, in assay [5], the activity change, negative = inhibition is -15.2% [at 30.8 µM].
With `NC(=O)c1ccsc1NC(=O)CS(=O)(=O)c1ccc(F)cc1`, the Potency result in assay [1], in assay [2], in assay [3], in assay [4], in assay [5] and in assay [6] was “inactive” each time.
Turning to `COc1ccc(-c2cc(=O)oc3c(O)c(O)ccc23)cc1`, in assay [1], the Potency was 8.49 µM (active). The Potency entry in assay [2], in assay [3], in assay [4], in assay [5] and in assay [6] was “inactive” in each case.
As for `CSCCC(NS(=O)(=O)c1ccc2c(c1)OCCO2)C(=O)N(C)Cc1ccc(F)cc1` (stereo not given), the Potency entry in assay [1], in assay [2] and in assay [4] was “inactive” in each case. For the same compound, the activation in assay [3] is 1.67% [at 17.1 µM, percent relative to cAMP agonist control]; in assay [6] it was 5.06% [at 30.8 µM]. For the same compound, in assay [5], the activity change, negative = inhibition was -2.77% [at 30.8 µM].
Take `COc1ccccc1CCC(=O)Nc1cc(S(=O)(=O)N2CCCCC2)ccc1N1CCN(C)CC1`: the Potency result in assay [1], in assay [2], in assay [3], in assay [4] and in assay [5] was “inactive” in each case. Also, the Potency in assay [6] is 63.1 µM (active).
On to `CC1CCCN(C(=O)c2cccc(S(=O)(=O)Nc3cc(C(F)(F)F)ccc3Cl)c2)C1` (stereo not given), for which the Potency in assay [1] is 21.3 µM (active); in assay [4] it was 26.9 µM (active). Further, the Potency entry in assay [2], in assay [3], in assay [5] and in assay [6] was “inactive” throughout.
As to `C/C(=N\NS(=O)(=O)c1ccccc1)c1cc(Cl)cc(Cl)c1O`, the Potency is 33.8 µM (active) in assay [1] and 21.3 µM (active) in assay [4]. Also, the Potency result in assay [2], in assay [3], in assay [5] and in assay [6] was “inactive” throughout.
In the case of `Cc1cccc(S(=O)(=O)NC(=O)C2(C)CCN2C(=O)Cc2cc(F)ccc2F)c1` (stereo not given), the Potency entry in assay [1], in assay [2] and in assay [4] was “inactive” in each case. Besides, the activation is 11.8% [at 17.1 µM, percent relative to cAMP agonist control] in assay [3] and -2.2% [at 30.8 µM] in assay [6]. The activity change, negative = inhibition in assay [5] is 9.86% [at 30.8 µM].
For `O=c1c2cc([N+](=O)[O-])cc([N+](=O)[O-])c2[nH]n1-c1ccccc1`, the Potency in assay [1] is 35.5 µM (active). In addition, the Potency entry in assay [2] and in assay [4] was “inactive” each time. The activation in assay [3] was 3.37% [at 17.1 µM, percent relative to cAMP agonist control]; in assay [6], 10.6% [at 30.8 µM]. The activity change, negative = inhibition in assay [5] was -31.5% [at 30.8 µM].
Turning to `N#C/C(=C\C1=C(N2CCOCC2)C(=C/c2cccc([N+](=O)[O-])c2)/CC1)C(=O)Nc1ccccc1F`, the Potency in assay [1] was 47.8 µM (active). Moreover, the Potency entry in assay [2], in assay [3], in assay [4], in assay [5] and in assay [6] was “inactive” each time.
As for `CCOC(=O)C1=CCN(S(=O)(=O)c2ccc(C)cc2)C1c1cccc(Cl)c1` (stereo not given), the Potency entry in assay [1], in assay [2], in assay [3], in assay [4], in assay [5] and in assay [6] was “inactive” throughout.
In the case of `CCN(CC)c1nc2ccccc2n(Cc2cccc(OC)c2)c1=O`, the Potency result in assay [1], in assay [2], in assay [3], in assay [4], in assay [5] and in assay [6] was “inactive” each time.
With `COc1ccc(C)cc1-n1c(-c2ccc(Cl)cc2)cc2c1CC(C)(C)CC2=O`, the Potency result in assay [1], in assay [2], in assay [3], in assay [5] and in assay [6] was “inactive” in each case. The outcome in assay [4] is “inactive [at 12.7 µM]”.

The values above are taken from PubChem BioAssay (NCATS).
